Experimental data reported in PubChem BioAssay (EPA / NIEHS).
“And” between values parts separate entries of the source, which are not always exact repeats. Identical values can stand only once. The source holds several records for some structures; these can differ, active in one and inactive in another. The source made the active and inactive calls. How the source made its calls: active means hit-call score of the fitted dose curve at least 0.9, where 1 is the maximum; inconclusive means response in the unintended direction; inactive means score below 0.9.

target: Estrogen receptor (Homo sapiens) (UniProt P03372); experiment: OT_ER_ERaERa_1440: Odyssey Thera (OT) 24-hour HEK293T Protein-Complementation Assay for Estrogen Receptor-alpha/-alpha Homodimer (AID 2283349);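 further: hits raise fluorescence above DMSO for agonists and antagonists alike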
Method: OT_ER_ERaERa_1440 is a cell-based assay that uses HEK293T, a human kidney cell line, with measurements taken at 24 hours after chemical dosing in a 384-well plate.OT_ER_ERaERa_1440 is one of one assay component(s) measured or calculated from the OT_ER_ERaERa_1440 assay. It is designed to make measurements of protein fragment complementation, a form of binding reporter, as detected with fluorescence intensity signals by Protein-fragment Complementation technology.Data from the assay component OT_ER_ERaERa_1440 was analyzed into 1 assay endpoint. This assay endpoint, OT_ER_ERaERa_1440, was analyzed in the positive analysis fitting direction relative to DMSO as the negative control and baseline of activity. Using a type of binding reporter, measures of receptor for gain-of-signal activity can be used to understand the binding at the pathway-level as they relate to the gene ESR1. Furthermore, this assay endpoint can be referred to as a primary readout, because the performed assay has only produced 1 assay endpoint. To generalize the intended target to other relatable targets, this assay endpoint is annotated to the nuclear receptor intended target family, where the subfamily is steroidal.
Protein-fragment complementation assay, or PCA, is a method for the identification and quantification of protein-protein interactions. In the PCA, the proteins of interest ("bait" and "prey") are each covalently linked to fragments of a third protein (e.g. DHFR, which acts as a "reporter"). Interaction between the bait and the prey proteins brings the fragments of the reporter protein in close proximity to allow them to form a functional reporter protein whose activity can be measured. The OT ER alpha / ER alpha assay is a homodimer PCA of the ligand binding domain (amino acids 310-547) of human ER alpha stably expressed in HEK293T cells. […] Fluorescent signal in the basal state of the assay is very low and is primarily punctuate and cytoplasmic. Modulation of this assay is quantified as an increase in mean fluorescence intensity in the nucleus (for agonists) or in the nucleus and cytoplasm (antagonists) relative to vehicle controls, and can be quantified on a high content imaging device or a laser scanning cytometer. The latter instrument is favored for this assay because of the rapid mode of data acquisition, the ability to acquire data from the entire cell population in a well (as opposed to a fraction of the well on the high content devices) and the larger dynamic range typically achieved with this instrument. To assess sensitivity of the ER alpha/ER alpha LBD assay to ligand, cells were treated with the ER agonist 17 beta-estradiol (E2) in 10-point concentration- response format for 24 hours and monitored response on a laser scanning plate cytometer (Acumen eX3; TTP Lab Tech).

Chain of Estrogen receptor (Homo sapiens) (P03372 whole entry, looked up, the tested form may be a part): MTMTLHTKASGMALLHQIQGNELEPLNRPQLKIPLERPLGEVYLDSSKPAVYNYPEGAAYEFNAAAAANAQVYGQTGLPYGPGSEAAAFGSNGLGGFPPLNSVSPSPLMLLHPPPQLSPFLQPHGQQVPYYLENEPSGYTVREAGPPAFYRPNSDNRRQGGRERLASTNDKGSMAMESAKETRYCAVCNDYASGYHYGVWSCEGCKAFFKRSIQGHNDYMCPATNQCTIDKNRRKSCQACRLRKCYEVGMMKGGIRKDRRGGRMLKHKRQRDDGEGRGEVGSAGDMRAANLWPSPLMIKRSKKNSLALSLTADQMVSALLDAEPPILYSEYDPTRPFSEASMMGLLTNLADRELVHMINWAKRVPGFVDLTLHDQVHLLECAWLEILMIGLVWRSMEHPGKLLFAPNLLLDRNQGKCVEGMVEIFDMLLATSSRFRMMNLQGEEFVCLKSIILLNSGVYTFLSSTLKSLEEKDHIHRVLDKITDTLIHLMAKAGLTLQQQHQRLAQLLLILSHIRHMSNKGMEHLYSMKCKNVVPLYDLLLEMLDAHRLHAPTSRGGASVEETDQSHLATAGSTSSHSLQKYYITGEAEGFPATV

Row | Structure (SMILES) | outcome | AC50
1 | CCSC(=O)N(CC(C)C)CC(C)C | inactive | –
2 | CCCCC(CC)CN1C(=O)C2C3C=CC(C3)C2C1=O (centres undefined) | inactive | –
3 | O=C(c1ccccc1)C1CCCCC1 | inactive | –
4 | O=C(Nc1ccc([N+](=O)[O-])cc1Cl)c1cc(Cl)ccc1O | inactive | –
5 | CCN(Cc1c(F)cccc1Cl)c1c([N+](=O)[O-])cc(C(F)(F)F)cc1[N+](=O)[O-] | – | 15.2 µM (active)
6 | CSC(=O)c1cccc2nnsc12 | inactive | –
7 | CC(C)CCCCCCc1ccc(O)cc1 | – | 2.42 µM (active)
8 | CC(=O)[C@H]1CC[C@H]2[C@@H]3CCC4=CC(=O)CC[C@]4(C)[C@H]3CC[C@]12C | inactive | –
9 | C#C[C@]1(O)CC[C@H]2[C@@H]3CCC4=CC(=O)CC[C@@H]4[C@H]3CC[C@@]21CC | inactive | 50.7 µM (active)
10 | O=C(c1ccc(O)cc1O)c1ccc(O)cc1O | – | 7.6 µM (active) and 7.51 µM (active) and 9.91 µM (active)
11 | CC(C)(c1ccc(O)cc1)c1ccc(O)cc1 | inactive | –
12 | CCCN(CCC)C(=O)SCC | inactive | –
13 | COCCO | inactive | –
14 | O=C(O)C1(C(=O)Nc2ccc(Cl)cc2Cl)CC1 | inactive | –
15 | CCOC(=O)NCCOc1ccc(Oc2ccccc2)cc1 | inactive | –
16 | C#CCOC(=O)[C@@H](C)Oc1ccc(Oc2ncc(Cl)cc2F)cc1 | inactive | –
17 | CCCCOC(=O)C(C)Oc1ccc(Oc2ccc(C(F)(F)F)cn2)cc1 (centres undefined) | inactive | –
18 | CCN(CC)C(=O)c1cccc(C)c1 | inactive | –
19 | CCOC(=O)c1ccc(O)cc1 | inactive | 47 µM (active) and 52.6 µM (active) and 67.5 µM (active)

Row | Structure (SMILES) | outcome | AC50
20 | CCOC(=O)COc1cc(-n2ncc(C(F)(F)F)c(C)c2=O)c(F)cc1Cl | inactive | –
21 | CCCCOC(=O)[C@@H](C)Oc1ccc(Oc2ccc(C(F)(F)F)cn2)cc1 | inactive | –
22 | CC1(C)C(C=C(Cl)Cl)C1C(=O)OCc1cccc(Oc2ccccc2)c1 (centres undefined) | inactive | –
23 | O=C(O)c1ccccc1 | inactive | –
24 | CCCOC(=O)c1ccc(C(=O)OCCC)nc1 | inactive | –
25 | N#CSCSc1nc2ccccc2s1 | inactive | –
26 | C[C@]12C[C@H](O)[C@H]3[C@@H](CCC4=CC(=O)CC[C@@]43C)[C@@H]1CC[C@@H]2C(=O)CO | inactive | –
27 | CN(C)C(=O)Nc1ccc(Cl)c(Cl)c1 | inactive | –
28 | OB(O)O | inactive | –
29 | COc1c(Cl)ccc(Cl)c1C(=O)O | inactive | –
30 | CCOC(=O)C(C)Oc1ccc(Oc2cnc3cc(Cl)ccc3n2)cc1 (centres undefined) | inactive | –
31 | CC(=O)S[C@@H]1CC2=CC(=O)CC[C@]2(C)[C@H]2CC[C@@]3(C)[C@@H](CC[C@@]34CCC(=O)O4)[C@H]12 | inactive | –
32 | CCCCCOC(=O)COc1cc(N2C(=O)C3=C(CCCC3)C2=O)c(F)cc1Cl | inactive | –
33 | c1ccc2[nH]c(-c3cscn3)nc2c1 | inactive | –
34 | N[C@@H](Cc1cc(I)c(Oc2ccc(O)c(I)c2)c(I)c1)C(=O)O | inactive | –
35 | CCCN(CCC)c1c([N+](=O)[O-])cc(C(F)(F)F)c(N)c1[N+](=O)[O-] | inactive | –
36 | COC(=O)c1ccccc1C(=O)O | inactive | –
37 | Cc1nn(C)c(Oc2ccccc2)c1C=NOCc1ccc(C(=O)OC(C)(C)C)cc1 | inactive | –
